# Assay outcomes deposited in PubChem BioAssay by National Center for Advancing Translational Sciences (NCATS).
# GLS inh – glutaminase GLS (human) inhibition; 0.21% of 410,000 active; O94925; GLS enzymatic activity, qHTS titration; Potency, µM (top dose mostly 45.5 µM), hits mostly inhibitors
#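 Enzyme dispensed in phosphate buffer (45 mM, pH 8.2, 0.02% Tween-20), compounds pinned in, then 1 mM L-glutamine solution and the glutamate oxidase–HRP–Amplex Red mix added; fluorescence read immediately and again after 30 min at room temperature.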
# GLP-1R agonist – GLP-1 receptor (human) agonism. P43220. HEK293 GLP-1R CRE-luciferase, luminescence, 4-6 h; cells express a hypersensitive GLP-1R form. Potency, µM (doses to about 45.6 µM), most hits filed as activators. 0.007% of 380,000 active. AID 624172
# Target sequence (P43220 whole entry, looked up): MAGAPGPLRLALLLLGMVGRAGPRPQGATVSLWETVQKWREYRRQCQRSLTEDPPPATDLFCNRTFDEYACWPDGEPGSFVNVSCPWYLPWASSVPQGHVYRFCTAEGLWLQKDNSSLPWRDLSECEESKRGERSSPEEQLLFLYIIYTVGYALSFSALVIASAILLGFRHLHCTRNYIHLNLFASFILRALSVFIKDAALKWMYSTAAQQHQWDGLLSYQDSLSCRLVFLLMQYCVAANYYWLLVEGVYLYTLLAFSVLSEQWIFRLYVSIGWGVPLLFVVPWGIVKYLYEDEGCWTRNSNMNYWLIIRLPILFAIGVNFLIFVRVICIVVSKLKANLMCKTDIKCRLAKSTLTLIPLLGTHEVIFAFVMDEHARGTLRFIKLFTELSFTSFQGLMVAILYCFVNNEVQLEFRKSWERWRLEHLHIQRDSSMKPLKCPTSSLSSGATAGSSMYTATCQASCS
# GLP1R inv ag – acts as inverse agonist at human GLP-1 receptor | P43220 | HEK293 GLP-1R CRE-luciferase, luminescence, 24 h; GLP-1R form is constitutively active | 1.6% of 410,000 active | Potency, µM (highest dose often 38.3 µM), most hits filed as inhibitors; also: nearly all actives have a fitted effect of over 55% in size
#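 Using stably transfected HEK293 (constitutively active GLP-1R, cAMP-luciferase reporter), compounds were incubated 24 hr and luciferase measured by luminescence.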
# PTHR1 agonist – activates the human parathyroid hormone receptor PTHR1 | Q03431 | HEK293 GP2 PTHR1 cells, GloSensor cAMP luminescence, 1 h | Potency, µM (titrated, usually from 115 µM), hits mostly activators | 0.075% of 410,000 active | AID 743266; also: nearly all actives have a fitted effect of over 55% in size
#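 HEK-293-derived GP2 cells expressing PTHR1 and a GloSensor cAMP reporter, 3,000/well, plated overnight, given luciferin plus IBMX (each 0.5 mM as added) for 1 h at 37 °C, then compound for 1 h at 37 °C. Luminescence was read after 15 min at room temperature.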
# Glioma ERSR ind – induces the endoplasmic reticulum stress response in human glioma cells; U87-MG GRP78 promoter luciferase reporter, 16 h; Potency, µM, most hits filed as activators; 0.02% of 420,000 active; also: series mostly up to about 76 µM; nearly all actives have a fitted effect of over 35% in size
#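 Stably transfected U87-MG glioma cells carrying a GRP78-based luciferase sensor; 16 h compound incubation. Luminescence end-point read 10 min after Bright-Glo addition at room temperature.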
# 12-LOX inh – ALOX12 (human) lipoxygenase inhibition; purified 12hLO, xylenol orange hydroperoxide absorbance; Potency, µM (doses to about 108 µM), most hits filed as inhibitors; 1.1% of 580,000 active
#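 Purified human 12hLO at 150 nM in 25 mM Hepes, 0.01% Triton X-100, pH 7.0, preincubated 15 min at room temperature with compound. Reaction started with 40 uM arachidonic acid, 30 min at room temperature. Hydroperoxide measured by Fe-xylenol orange, 573/405 nm absorbance ratio.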
# Numbers stand for hits; - = inactive; ? = inconclusive; . = no result given; [ ] = dose if it differs, or a comment. Sampled rows, rich in hits. Any-hit rate of the full collection: about 2.3%. Calls follow the shape of the dose curve; as a rule, active = well fitted curve in the direction sought with a large enough effect; inconclusive = small, poorly fitted or top-dose-only effect, or another doubt; inactive = no such curve, though single readings can be large; an effect the other way counts as inactive or inconclusive.
SMILES,GLS inh,GLP-1R agonist,GLP1R inv ag,PTHR1 agonist,Glioma ERSR ind,12-LOX inh
O=C(/C=C/c1ccc(Br)cc1)c1ccc(NC2=NCCCS2)cc1,-,-,5µM,-,-,?
COc1ccccc1C(=O)Nc1ccc(N2CCN(C(C)=O)CC2)cc1,-,-,-,-,-,-
CCCc1nc(SCC(=O)c2ccc(F)cc2)c2ccccc2n1,-,-,?,-,-,35µM
Cc1cc(C(C)(C)C)ccc1OCCOCCN1CCCC1,-,-,12.6µM,-,-,?
COC(=O)/C=C/C(=O)Nc1cccc(C(F)(F)F)c1,-,-,7.9µM,-,-,-
CNS(=O)(=O)Cc1ccccc1CNC(=O)c1cc(F)cc(F)c1,.,.,.,.,.,-
COC(=O)C1=C(C)N(Cc2ccc(F)cc2)C(=S)NC1c1ccc(Cl)cc1 (configuration not stated),.,.,.,.,.,40µM
Cc1ccc(Cl)cc1-n1ncc2c(NC3CCCCCC3)ncnc21,-,.,4.47µM,-,-,?
CC(=O)Nc1cc(C(=O)COC(=O)c2ccc3ccccc3c2)ccc1O,.,.,.,.,.,-
CC(=O)NNC(=O)c1[nH]c2ccc(Cl)cc2c1-c1ccccc1,-,-,?,-,-,-
N#Cc1ccc(-n2cccc2C=O)cc1,.,.,.,.,.,-
CCCc1noc(-c2cccn3c(CNC(=O)c4cc(C)ccc4C)nnc23)n1,.,.,.,.,.,-
COc1cccc(-c2csc(N3CCN(C(=O)NC45CC6CC(CC(C6)C4)C5)CC3)n2)c1,-,-,5.01µM,-,-,-
CCc1ccc2nc(-c3ccc(C)cc3C)cc(C(=O)O)c2c1,.,.,.,.,.,-
O=C(O)c1ccccc1-c1ccc(/C=c2\sc3nc4cc(Br)cnc4n3c2=O)o1,13µM,-,-,-,-,.
C/C=C/c1ccc(OCCCCN2CC(C)CC(C)C2)c(OC)c1 (configuration not stated),-,-,11µM,-,-,?
COc1ccccc1C(=O)Nc1ccc(N2CCN(Cc3ccccc3)CC2)cc1,-,-,11µM,-,-,-
COc1ccc(Nc2oc(COc3ccccc3C)nc2C#N)cc1,.,.,.,.,.,-
Cc1cc(F)ccc1-c1cccc(COc2cnc3c(ccn3CC(=O)O)c2)c1,.,.,.,.,.,-
COC(=O)c1[nH]c2ccc(C)cc2c1NC(=O)CN1CCN(C(=O)c2ccccc2)CC1,-,-,-,-,-,-
O=C(c1ccc(F)cc1)c1ccc(OCC(=O)N2CCOCC2)cc1,-,-,-,-,-,-
CN(C)CCN(Cc1ccccc1)c1ccnc(N(C)C)c1C#N,-,-,-,-,-,?
COc1cc(/C=N/NC(=O)c2ccc(F)cc2)ccc1OC(=O)c1ccco1,-,-,-,-,-,-
CCOC(=O)c1c(C)oc2ccc(O)c(CN(C)C)c12,-,-,-,-,-,?
NC(=O)[C@@H]1CC2(CC(c3cccc(NC(=O)COc4ccc(Cl)cc4)c3)=NO2)CN1C(=O)COc1ccc(Cl)cc1 (some centres not stated),-,-,11µM,-,-,-
SMILES,GLS inh,GLP-1R agonist,GLP1R inv ag,PTHR1 agonist,Glioma ERSR ind,12-LOX inh
Cc1ccc(S(=O)(=O)N(C)c2nc3ccccc3[nH]c2=S)cc1,-,-,-,-,-,?
NC1CCCN(Cc2cccs2)C1 (configuration not stated),.,.,.,.,.,-
COc1ccc(-c2ccc(=O)n(CC(=O)N3CCCC3)n2)c(F)c1,.,.,.,.,.,-
COc1ccccc1N1CCN(C(=O)CSc2nc3ccccc3nc2N2CCC(C)CC2)CC1,-,-,5µM,-,-,-
Cc1cccc2c(C(=O)NC3CC3)cc(-c3cccnc3)nc12,.,.,.,.,.,-
CC(C(=O)Nc1ccc(C#N)cc1)N(C)CC(=O)Nc1ccccc1Br (configuration not stated),-,-,11µM,-,-,-
Cn1c(-c2ccco2)n[nH]c1=S,?,-,-,-,-,?
COc1ccc(-c2nc(C#N)c(NCCN(C)C)o2)cc1OC,.,.,.,.,.,-
CCCc1c(C(=O)N/N=C/c2c[nH]c3ccccc23)nnn1-c1nonc1N,-,-,?,-,-,-
c1csc(-c2nc3c4ccccc4c4ccccc4c3[nH]2)c1,-,-,5µM,-,-,?
O=C(Nc1nc(COc2ccccc2)cs1)C12CC3CC(CC(C3)C1)C2,-,-,?,-,-,28µM
CC(=O)Nc1cc(-c2ccc(CO)cc2)cn2c(-c3ccc(F)c(Cl)c3)cnc12,-,-,-,-,?,35µM
CC(N)C1CC1 (configuration not stated),.,.,.,.,.,-
CCOC(=O)C1=C(C)N(Cc2ccccc2)C(=O)NC1c1ccc(OC)cc1 (configuration not stated),-,-,?,-,-,-
C=C(C)C(=O)Nc1cccc(C2=NOC3(C2)C[C@@H](C(N)=O)N(C(=O)/C=C/C=C/C)C3)c1 (some centres not stated),11µM,-,-,-,-,-
COC(=O)c1[nH]c2ccc(C)cc2c1NC(=O)CN1CCC(C)CC1,-,-,6.3µM,-,-,-
CCN(CC)CCC(=O)N1c2ccccc2Sc2ccc(NC(=O)OC)cc21,-,-,-,-,?,28µM
Cc1cc(Br)cc(Cl)c1OCC(=O)Nc1cccc(N2CCCC2=O)c1,.,.,.,.,.,-
CCN1CCN(CCCNC(=O)c2ccc3c(c2)NC(=O)/C(=C\c2cccc(C)c2)S3)CC1,-,-,7.1µM,-,-,?
COc1ccc(NC(=O)N2CCC3(CC2)CC(OCC2CC2)CCO3)cc1 (configuration not stated),.,.,.,.,.,-
